# Measured values: PubChem BioAssay (Tox21)
# Values joined by “and” are separate entries in the source; they are usually repeats but may differ in a detail not shown here. Equal values may be shown once. Results filed as inconclusive are left out. Where a call stands in place of a potency, no number is given. The source holds several records for some structures; these can differ, active in one and inactive in another. Active and inactive are the calls of the source. Calls come from the whole dose curve; as a rule, active = well fitted cell-killing curve with a large enough effect in the repeat runs; inconclusive = weak or mixed curves, or effect the other way; inactive = no such curve, though single readings can be large or run the other way.
# Test: qHTS assay to identify small molecule antagonists of the retinoid-related orphan receptor gamma (ROR-gamma) signaling pathway - cell viability counter screen (AID 1159520); note: nearly all actives have a fitted effect of over 50% in size
# Settings: Tet-on RORgamma CHO cells viability, ATP luminescence, 16 h; series mostly up to 92.4 µM
# Source text: U.S. Tox21 Program National Center for Advancing Translational Sciences [NCATS] NIH Chemical Genomics Center [NCGC] U.S. Environmental Protection Agency [EPA] National Institutes of Environmental Health Sciences [NIEHS] National Toxicology Program [NTP] U.S. Food and Drug Administration [FDA] Tox21 Assay Overview: Nuclear steroid hormone receptors are involved in many biological processes including inflammatory responses, cell proliferation, and apoptosis. Environmental factors or compounds disrupting these nuclear receptor pathways and gene expression may promote susceptibility to immunotoxicants and autoimmune diseases. One important group of these expression factors are the retinoid-related orphan receptors. To assess compounds that may interfere with the retinoid-related orphan receptor gamma (ROR-gamma) transcription factor, a cell-based luciferase assay was used. The CHO cell-based assay utilizes a TET-inducible ROR expression factor and ROR response element-LUC reporter gene. Reporter gene activity was induced using Doxycycline Hyclate and measured after 16 hr incubation. Tet-on ROR gamma CHO cells were used to screen against the Tox21 10K compound library for cytotoxicity by measuring the viability of the cells based on the quantitation of the ATP.
# Tox21 Assay Protocol Summary: Tet-on ROR gamma CHO cells were dispensed at 1,000 cells in 4 uL of culture medium per well into white wall/solid bottom 1536-well plates using a Multidrop Combi (Thermo Scientific, Waltham, MA) dispenser. Following incubation at 37 C and 5% CO2 for 4 hr, 23 nL of compounds dissolved in DMSO, positive controls or DMSO only were transferred by a Pintool station (Kalypsys, San Diego, CA) and after 2 hr incubation at 37 C, one ul of 1 uM (final concentration) of Doxycycline Hyclate was added to all the wells by using a Flying Reagent Dispenser (FRD) (Aurora Discovery, San Diego, CA). After 16 hr incubation at 37 C and 5% CO2, 5 uL of CellTiter-Glo reagent (Promega Corporation, Madison, WI) was added to each assay plate using FRD. After 30 min incubation at room temperature, luminescence was quantified on a ViewLux plate reader (Perkin Elmer, Waltham, MA).
# Potency is the fitted concentration of half-maximal effect.
SMILES,Potency,"activity, negative = cytotoxicity"
C=C(C)C(=O)Nc1ccc(Cl)c(Cl)c1,inactive,–
C=C(C)C(=O)OCCOCCOCCOC(=O)C(=C)C,inactive,–
O=C(O)c1ccccc1C(c1ccc(O)cc1)c1ccc(O)cc1,inactive,–
C/C=C1/CC2C=CC1C2 (stereo not given),inactive,–
CN(C)CCCN,inactive,–
CCCCCC1=CCCC1=O,inactive,–
O=C(O)c1cc(O)c(O)c(O)c1,inactive,–
O=[N+]([O-])c1ccc(/C=C/c2ccc([N+](=O)[O-])cc2S(=O)(=O)O)c(S(=O)(=O)O)c1,inactive,–
CC(=O)c1ccccc1,inactive,–
c1ccc2c(c1)ccc1ccccc12,inactive,–
C=C(C)C(=O)O[C@H]1C[C@@H]2CC[C@@]1(C)C2(C)C,inactive,–
O=C(O)[C@H](O)[C@@H](O)[C@H](O)[C@H](O)CO,inactive,–
CC(c1cc2ccccc2s1)N(O)C(N)=O (stereo not given),inactive,–
O=S1(=O)CC=CC1,inactive,–
C#CCN(C)Cc1ccccc1,inactive,–
O=C=NCCCCCCN=C=O,inactive,–
CCCCCCCCCC,inactive,–
CCCCCCCCCCCCOCCO,inactive,–
O=C(Oc1ccccc1)c1ccccc1,inactive,–
COc1ccc2cc([C@H](C)C(=O)O)ccc2c1,inactive,–

SMILES,Potency,"activity, negative = cytotoxicity"
Oc1cccc2ccccc12,inactive,–
O=C(CC(C(=O)OC1CCCCC1)S(=O)(=O)O)OC1CCCCC1 (stereo not given),inactive and 53.8 µM (active),–
O=C(O)CCCCCCCCCCC(=O)O,inactive,–
O=c1[nH]c(=O)n([C@H]2CCCO2)cc1F,inactive,–
O=C(O)c1ccc2c(c1)C(=O)OC2=O,inactive,–
OCc1cccnc1,inactive,–
CC(C)(C)[C@@H](O)[C@@H](Cc1ccc(Cl)cc1)n1cncn1,inactive,–
C[Si](O[Si](C)(C)C)O[Si](C)(C)C,inactive,–
N[C@@H](Cc1cc(I)c(Oc2cc(I)c(O)c(I)c2)c(I)c1)C(=O)O,inactive,–
CCCCC(CC)COC(=O)C(C#N)=C(c1ccccc1)c1ccccc1 (stereo not given),inactive,–
c1c[nH]cn1,inactive,–
CCN(CC)CCCC(C)Nc1ccnc2cc(Cl)ccc12 (stereo not given),–,-1.33% [at 8.39 µM] (inactive) and 0.877% [at 19 µM] (inactive)
OCCOCCOCCO,inactive,–
CC(C)c1ccc(S(=O)(=O)O)cc1,inactive,–
CCCCCC/C(C=O)=C\c1ccccc1,inactive,–
CC1CCC2CC1C2(C)C (stereo not given),inactive,–
CCCCN(CCCC)CCCC,inactive,–
CC(=O)Nc1ccccc1,inactive,–
C[C@H]1C[C@H]2[C@@H]3CCC4=CC(=O)C=C[C@]4(C)[C@@]3(F)[C@@H](O)C[C@]2(C)[C@@]1(O)C(=O)CO,inactive,–
c1ccc2scnc2c1,inactive,–
